For orientation: inhibition means the drop in the measured response relative to a control, in per cent.

The target in assay [1] is Tyrosine-protein kinase SYK (Homo sapiens) (UniProt P43405). The settings on record: at 1 µM.
In assay [2] the target is T1, Tyrosine-protein kinase Tec (Homo sapiens) (UniProt P42680).
T1 sequence (whole entry): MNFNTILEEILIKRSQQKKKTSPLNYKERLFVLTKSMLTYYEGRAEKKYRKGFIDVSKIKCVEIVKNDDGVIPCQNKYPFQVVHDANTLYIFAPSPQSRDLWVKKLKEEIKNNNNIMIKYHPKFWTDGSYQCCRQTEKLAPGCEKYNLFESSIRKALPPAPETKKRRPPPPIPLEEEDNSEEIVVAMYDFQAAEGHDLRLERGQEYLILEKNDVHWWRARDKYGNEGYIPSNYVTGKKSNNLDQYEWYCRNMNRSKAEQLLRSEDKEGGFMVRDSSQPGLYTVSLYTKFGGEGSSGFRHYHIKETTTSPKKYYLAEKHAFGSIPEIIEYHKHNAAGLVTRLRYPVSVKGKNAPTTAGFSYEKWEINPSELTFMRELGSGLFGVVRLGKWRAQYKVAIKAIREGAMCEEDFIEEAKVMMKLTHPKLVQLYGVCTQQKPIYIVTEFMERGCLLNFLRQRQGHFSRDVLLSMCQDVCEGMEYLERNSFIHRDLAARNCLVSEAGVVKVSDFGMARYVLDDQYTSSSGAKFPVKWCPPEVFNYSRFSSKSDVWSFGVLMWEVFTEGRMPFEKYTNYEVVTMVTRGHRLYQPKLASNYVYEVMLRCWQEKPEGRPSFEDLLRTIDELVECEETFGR
To be noted: at 0.1 µM.

Assay [3] concerns the target T1, Tyrosine-protein kinase Tec (Homo sapiens). The settings on record: at 1 µM.
For assay [4], the target named is Angiopoietin-1 receptor (Homo sapiens) (UniProt Q02763). The settings on record: at 0.1 µM.
Assay [5] has the same target. To be noted: at 1 µM.
The target of assay [6] is T2, Non-receptor tyrosine-protein kinase TNK1 (Homo sapiens) (UniProt Q13470).
T2 sequence (whole entry): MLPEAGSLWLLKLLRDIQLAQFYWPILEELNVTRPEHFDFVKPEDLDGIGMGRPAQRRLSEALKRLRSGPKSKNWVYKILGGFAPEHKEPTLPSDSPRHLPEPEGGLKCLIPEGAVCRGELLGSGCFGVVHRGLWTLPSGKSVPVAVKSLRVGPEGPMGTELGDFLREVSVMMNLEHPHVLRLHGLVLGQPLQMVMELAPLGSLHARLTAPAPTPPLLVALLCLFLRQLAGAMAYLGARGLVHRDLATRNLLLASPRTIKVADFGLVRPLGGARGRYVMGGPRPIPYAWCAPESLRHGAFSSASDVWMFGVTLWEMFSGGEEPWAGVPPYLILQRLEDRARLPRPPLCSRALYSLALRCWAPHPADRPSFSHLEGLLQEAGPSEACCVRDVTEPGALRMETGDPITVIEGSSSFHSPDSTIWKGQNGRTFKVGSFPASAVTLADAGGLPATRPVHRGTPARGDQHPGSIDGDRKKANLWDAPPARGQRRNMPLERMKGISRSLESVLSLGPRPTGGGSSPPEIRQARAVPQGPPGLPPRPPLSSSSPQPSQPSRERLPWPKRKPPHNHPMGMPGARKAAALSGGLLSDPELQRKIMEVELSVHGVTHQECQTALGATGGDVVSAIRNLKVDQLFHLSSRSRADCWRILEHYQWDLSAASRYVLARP
To be noted: at 0.1 µM.

The target of assay [7] is T2, Non-receptor tyrosine-protein kinase TNK1 (Homo sapiens). To be noted: at 1 µM.
Assay [8] has as its target Activated CDC42 kinase 1 (Homo sapiens) (UniProt Q07912). To be noted: at 0.1 µM.
For assay [9] the target is unchanged. To be noted: at 1 µM.
The target of assay [10] is High affinity nerve growth factor receptor (Homo sapiens) (UniProt P04629). To be noted: at 0.1 µM.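 Note: each value is a mean of replicate percent inhibition readings against TRKA kinase.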
High affinity nerve growth factor receptor (Homo sapiens), sequence (P04629 33-796 limits assumed): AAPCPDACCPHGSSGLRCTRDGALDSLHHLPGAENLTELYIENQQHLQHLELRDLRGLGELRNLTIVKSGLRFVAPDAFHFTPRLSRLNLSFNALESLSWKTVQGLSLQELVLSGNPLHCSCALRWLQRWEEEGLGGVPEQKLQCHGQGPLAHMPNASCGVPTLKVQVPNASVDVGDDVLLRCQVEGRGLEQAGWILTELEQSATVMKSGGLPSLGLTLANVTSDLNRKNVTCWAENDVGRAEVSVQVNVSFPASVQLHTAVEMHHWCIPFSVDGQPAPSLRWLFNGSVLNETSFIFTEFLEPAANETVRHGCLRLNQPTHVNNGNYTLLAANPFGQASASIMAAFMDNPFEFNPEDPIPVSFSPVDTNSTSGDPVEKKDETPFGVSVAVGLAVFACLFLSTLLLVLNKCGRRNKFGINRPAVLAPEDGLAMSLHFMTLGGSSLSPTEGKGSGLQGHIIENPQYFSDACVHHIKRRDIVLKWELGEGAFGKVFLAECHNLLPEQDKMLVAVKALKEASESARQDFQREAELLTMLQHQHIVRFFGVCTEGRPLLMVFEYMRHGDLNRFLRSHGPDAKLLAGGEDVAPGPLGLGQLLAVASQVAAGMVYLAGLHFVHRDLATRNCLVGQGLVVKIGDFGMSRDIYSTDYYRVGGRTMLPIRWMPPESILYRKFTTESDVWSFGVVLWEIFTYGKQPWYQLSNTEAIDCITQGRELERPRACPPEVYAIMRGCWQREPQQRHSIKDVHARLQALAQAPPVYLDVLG

Activated CDC42 kinase 1 (Homo sapiens), sequence (Q07912 whole entry, looked up): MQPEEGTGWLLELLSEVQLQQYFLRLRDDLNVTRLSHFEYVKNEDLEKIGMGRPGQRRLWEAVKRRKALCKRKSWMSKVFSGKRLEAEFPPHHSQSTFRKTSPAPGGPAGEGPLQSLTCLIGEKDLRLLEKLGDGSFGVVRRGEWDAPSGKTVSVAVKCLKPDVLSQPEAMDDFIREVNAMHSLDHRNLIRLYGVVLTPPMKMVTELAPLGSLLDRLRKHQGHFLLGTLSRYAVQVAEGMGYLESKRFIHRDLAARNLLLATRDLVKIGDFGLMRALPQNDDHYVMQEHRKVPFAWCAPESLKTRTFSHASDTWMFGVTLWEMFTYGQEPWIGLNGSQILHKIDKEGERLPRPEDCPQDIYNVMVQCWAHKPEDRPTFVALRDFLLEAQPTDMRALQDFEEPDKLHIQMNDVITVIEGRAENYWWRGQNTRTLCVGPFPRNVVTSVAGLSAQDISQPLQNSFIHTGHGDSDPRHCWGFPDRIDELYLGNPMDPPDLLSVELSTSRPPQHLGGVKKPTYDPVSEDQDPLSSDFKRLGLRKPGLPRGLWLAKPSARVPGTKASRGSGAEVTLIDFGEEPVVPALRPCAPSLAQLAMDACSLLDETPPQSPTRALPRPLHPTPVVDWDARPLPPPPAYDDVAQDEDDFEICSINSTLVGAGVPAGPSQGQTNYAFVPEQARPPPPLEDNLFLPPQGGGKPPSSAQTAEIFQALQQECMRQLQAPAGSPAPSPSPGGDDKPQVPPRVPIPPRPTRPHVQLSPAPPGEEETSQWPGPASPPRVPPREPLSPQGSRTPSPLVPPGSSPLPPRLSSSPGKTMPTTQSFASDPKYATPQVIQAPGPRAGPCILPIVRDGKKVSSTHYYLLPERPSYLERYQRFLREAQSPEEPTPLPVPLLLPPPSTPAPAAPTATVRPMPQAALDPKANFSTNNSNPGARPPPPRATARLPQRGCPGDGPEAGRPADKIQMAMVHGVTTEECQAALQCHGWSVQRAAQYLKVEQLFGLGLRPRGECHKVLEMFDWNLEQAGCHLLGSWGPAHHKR
Angiopoietin-1 receptor (Homo sapiens), sequence (Q02763 whole entry): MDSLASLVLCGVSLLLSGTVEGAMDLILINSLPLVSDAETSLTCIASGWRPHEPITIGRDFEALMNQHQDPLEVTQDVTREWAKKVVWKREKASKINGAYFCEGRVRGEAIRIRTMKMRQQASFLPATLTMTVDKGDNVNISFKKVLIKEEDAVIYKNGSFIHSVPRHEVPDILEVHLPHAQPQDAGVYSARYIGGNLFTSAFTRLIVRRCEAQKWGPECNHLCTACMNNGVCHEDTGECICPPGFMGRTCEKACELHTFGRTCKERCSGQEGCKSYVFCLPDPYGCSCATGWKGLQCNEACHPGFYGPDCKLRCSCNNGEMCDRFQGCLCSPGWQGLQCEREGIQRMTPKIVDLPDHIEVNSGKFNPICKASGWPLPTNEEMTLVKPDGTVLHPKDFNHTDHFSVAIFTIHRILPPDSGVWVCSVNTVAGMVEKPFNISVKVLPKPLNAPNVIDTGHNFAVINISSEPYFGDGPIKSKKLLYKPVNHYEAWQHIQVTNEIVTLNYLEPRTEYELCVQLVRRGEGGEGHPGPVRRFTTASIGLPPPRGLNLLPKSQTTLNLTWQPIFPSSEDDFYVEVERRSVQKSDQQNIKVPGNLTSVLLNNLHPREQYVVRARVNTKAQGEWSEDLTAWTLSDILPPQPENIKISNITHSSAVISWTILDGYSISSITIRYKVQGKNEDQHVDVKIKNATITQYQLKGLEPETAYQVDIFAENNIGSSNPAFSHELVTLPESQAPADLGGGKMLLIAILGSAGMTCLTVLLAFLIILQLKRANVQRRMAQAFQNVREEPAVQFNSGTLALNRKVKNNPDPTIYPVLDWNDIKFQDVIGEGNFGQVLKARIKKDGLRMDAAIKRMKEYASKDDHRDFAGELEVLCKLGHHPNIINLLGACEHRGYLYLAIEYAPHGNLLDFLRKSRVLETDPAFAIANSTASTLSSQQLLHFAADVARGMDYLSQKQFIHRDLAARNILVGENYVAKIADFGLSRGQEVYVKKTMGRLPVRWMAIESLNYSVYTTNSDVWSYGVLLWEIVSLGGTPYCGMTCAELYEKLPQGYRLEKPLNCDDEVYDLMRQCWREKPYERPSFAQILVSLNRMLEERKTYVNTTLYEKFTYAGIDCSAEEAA

For `CN(C)CCOc1ccc(-c2nc(-c3ccncc3)c(-c3ccc4c(c3)CC/C4=N\O)[nH]2)cc1`, the inhibition is -0.9% in assay [1]; 4.78% in assay [2]; 5.79% in assay [3]; 2.29% in assay [4]; 11.9% in assay [5]; 2.5% in assay [6]. For the same compound, the inhibition worked out at 10.2% in assay [7], 1.21% in assay [8], 2.51% in assay [9] and 2.02% in assay [10].
For the compound `CNC(=O)c1cc(-c2ccc(F)cc2)cc(-c2ccc(S(=O)(=O)N3CCCC3)cc2)c1N`, the inhibition in [1] was found to be 0.73%; in [2], 2.93%; in assay [3], 3.29%; in [4], 2.3%; in assay [5] it was 2.3%; in assay [6], 2.65%. For the same compound, the inhibition came out at 2.41% in [7], 0.47% in [8], 1.54% in assay [9] and 1.97% in [10].
`Nc1nc(-c2cccc(Cl)c2)c(-c2ccc3ncccc3n2)s1`: the inhibition in assay [1] is -0.99%; in assay [2], 5.56%; in assay [3], 5.26%; in assay [4], 4.2%; in assay [5] it was 5.76%; in assay [6], 3.08%. The inhibition in assay [7] is 11.5%; in assay [8] it was 3.52%; in [9], 2.83%; in assay [10], 2.32%.
Consider `Cc1ccc(O)cc1Nc1ccnc2cc(-c3ccccn3)ccc12`, for which the inhibition in [1] stood at 1.9%; in assay [2], 46%; in assay [3], 83.4%; in assay [4], 7.91%; in assay [5], 48.2%; in [6], 8.49%. In addition, the inhibition amounted to 38.1% in [7], 2.64% in [8], 18% in assay [9] and 4% in assay [10].
As to `CCn1cc(-c2ccnc3[nH]ccc23)c(-c2cccc(NC(=O)Nc3ccc(OCc4ccccc4)cc3)c2)n1`, the inhibition in assay [1] was -2.75%; in assay [2], -0.28%; in assay [3] it was 0.98%; in [4], -0.17%; in assay [5], 6.2%; in [6], 1.05%. Also, the inhibition was 11.2% in [7], -0.68% in [8], 2.63% in assay [9] and -1.48% in assay [10].
As for `O=C(Nc1n[nH]c2cc(-c3ccc(F)cc3)ccc12)C1CC1`, the inhibition in assay [1] came to 1.05%; in assay [2], 3.06%; in assay [3] it was 4.11%; in assay [4], 1.89%; in [5], 6.64%; in [6], 0.9%. Besides, the inhibition in assay [7] came to 5.38%; in assay [8], 0.53%; in [9] it was 1.19%; in [10] it was 4.77%.
On to `CC(C)COC(=O)c1ccc2c(c1)/C(=C/Nc1ccc(S(N)(=O)=O)cc1)C(=O)N2`, for which the inhibition is -2.67% in [1]; 0.3% in assay [2]; 6.56% in [3]; 0.75% in assay [4]; 7.91% in assay [5]; -3.82% in [6]. The inhibition is 5.07% in assay [7], -0.91% in assay [8], 0.01% in assay [9] and 2.03% in [10].
For the compound `N#Cc1c(NC(=O)CN2CCOCC2)sc2c1CCCC2`, the inhibition in assay [1] is -1.53%; in assay [2], 3.74%; in assay [3], 7.22%; in [4] it was 2.61%; in assay [5], 4.26%; in assay [6], 3.32%. Further, the inhibition is 8.64% in assay [7], 1.58% in assay [8], 3.21% in assay [9] and 3.46% in assay [10].
Turning to `COc1cc(/C=N/Nc2ncnc3[nH]ncc23)ccc1O`, the inhibition in assay [1] turned out to be 14.2%; in assay [2], 8.19%; in [3], 38.6%; in assay [4], 2.16%; in [5], 9.2%; in [6], 4.02%. The inhibition in assay [7] turned out to be 18.9%; in assay [8], 1.76%; in [9], 8.52%; in assay [10], 2.3%.
On to `Fc1cccc(COc2ccc(Nc3ncnc4sc(-c5ccco5)cc34)cc2Cl)c1`, for which the inhibition in assay [1] is -6.92%; in [2] it was 0.94%; in [3], 5.13%; in assay [4], 4.1%; in assay [5], 6.76%; in assay [6], 1.8%. Further, the inhibition in assay [7] came out at 17%; in assay [8] it was 1.13%; in assay [9] it was 1.93%; in assay [10], 1.02%.
For the compound `CCn1c(-c2nonc2N)nc2c(C#CC(C)(C)O)ncc(OC3CCNCC3)c21`, the inhibition was 1.12% in assay [1]; 5.92% in [2]; 3.33% in assay [3]; 4.81% in [4]; 7.95% in assay [5]; 1.33% in assay [6]. The inhibition in assay [7] was determined as 0.26%; in assay [8] it was 0.61%; in assay [9] it was 1.17%; in assay [10], 2.16%.
In the case of `CCCN(CCS(C)(=O)=O)Cc1ccc(-c2ccc3ncnc(Nc4ccc(OCc5cccc(F)c5)c(Cl)c4)c3c2)o1`, the inhibition was 1.17% in assay [1]; 2.93% in assay [2]; 4.68% in assay [3]; 1.56% in assay [4]; 6.25% in assay [5]; 1.24% in [6]. The inhibition was found to be 12% in assay [7], 0.32% in assay [8], 1.4% in assay [9] and 2.55% in assay [10].
For `COC(=O)Nc1nc2ccc(Oc3ccc(NC(=O)Nc4cccc(Cl)c4)cc3)cc2[nH]1`, the inhibition in [1] was 0.56%; in assay [2], -0.16%; in assay [3], 1.83%; in assay [4], 17.1%; in [5], 44.7%; in assay [6], 2.25%. The inhibition is 7.76% in assay [7], 0.12% in assay [8], -0.32% in assay [9] and 15.6% in [10].
Consider `CCn1c(-c2nonc2N)nc2c(C#CC(C)(C)O)nc(OC[C@H](N)c3ccccc3)cc21`, for which the inhibition in assay [1] stood at 4.13%; in [2] it was 6.27%; in assay [3] it was 3.05%; in [4], 5.91%; in assay [5] it was 6.74%; in assay [6], 1.23%. Further, the inhibition in [7] is -4.26%; in [8] it was 0.7%; in [9], 3.88%; in [10] it was 0.42%.
`c1ccc(COc2ccc(Nc3ncnc4ccc(-c5ccco5)cc34)cc2)cc1`: the inhibition in assay [1] was -0.46%; in assay [2], 1.31%; in assay [3] it was 3.25%; in [4], 2.64%; in assay [5] it was 3.4%; in assay [6], 1.53%. Besides, the inhibition is 5.09% in [7], -0.27% in [8], 0.03% in assay [9] and -2.34% in [10].
Turning to `COc1ccc2[nH]c3c4[nH]c5ccc(OC)cc5c4c4c(c3c2c1)C(=O)NC4=O`, the inhibition came out at 10.5% in assay [1]; 6.89% in assay [2]; 31% in assay [3]; 1.36% in assay [4]; 5% in [5]; 63.6% in assay [6]. Also, the inhibition in [7] stood at 89%; in assay [8] it was 5.57%; in assay [9] it was 16%; in assay [10] it was 3.47%.
With `COc1cccc(-n2ncc3c(N/N=C/c4ccc(F)cc4)ncnc32)c1`, the inhibition in assay [1] is -3.59%; in assay [2] it was 5%; in assay [3] it was 9.02%; in [4], 2.18%; in assay [5], 5.99%; in assay [6], 5.45%. For the same compound, the inhibition came out at 12.4% in assay [7], 1.52% in [8], 3.5% in assay [9] and 4.72% in assay [10].

The values are drawn from ChEMBL document CHEMBL1961873, “Compounds: GSK PKIS; Assays: Nanosyn kinase panel” (2012).
